APEX1 inh: blocks human APE1 abasic DNA cleavage | recombinant APE1, TAMRA/BHQ-2 abasic DNA cleavage fluorescence | actives 0.35% (n = 350,000) | AID 2517 | Potency, µM (doses to about 65.8 µM), without a hit: at the highest dose activity change, negative = inhibition, usual class: inhibitors;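 also: plate controls were vehicle for no effect and reference inhibitor for full effect; nearly all actives have a fitted effect of over 55% in size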
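0.75 nM APE1 + cpd, 15 min RT; start w/ 50 nM TAMRA/BHQ-2 THF-abasic dsDNA; kinetic fluor 525/598 nm ×3 reads @60 s; Δ(read3−read1); normalized to DMSO and NSC13755 control wells.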
GCN5L2 inh: GCN5L2 (KAT2A) acetyltransferase inhibition; AID 504327; actives 0.21% (n = 390,000); Potency, µM (titrated, usually from 58.9 µM), for inactives: at the top dose activity change, negative = inhibition, actives largely listed as inhibitors; GCN5L2 HAT assay, ThioGlo1 CoA-SH fluorescence; Q92830; also: % is scaled to controls: 0 for no effect and ±100 for the full control effect
Target sequence (Q92830 whole entry, looked up): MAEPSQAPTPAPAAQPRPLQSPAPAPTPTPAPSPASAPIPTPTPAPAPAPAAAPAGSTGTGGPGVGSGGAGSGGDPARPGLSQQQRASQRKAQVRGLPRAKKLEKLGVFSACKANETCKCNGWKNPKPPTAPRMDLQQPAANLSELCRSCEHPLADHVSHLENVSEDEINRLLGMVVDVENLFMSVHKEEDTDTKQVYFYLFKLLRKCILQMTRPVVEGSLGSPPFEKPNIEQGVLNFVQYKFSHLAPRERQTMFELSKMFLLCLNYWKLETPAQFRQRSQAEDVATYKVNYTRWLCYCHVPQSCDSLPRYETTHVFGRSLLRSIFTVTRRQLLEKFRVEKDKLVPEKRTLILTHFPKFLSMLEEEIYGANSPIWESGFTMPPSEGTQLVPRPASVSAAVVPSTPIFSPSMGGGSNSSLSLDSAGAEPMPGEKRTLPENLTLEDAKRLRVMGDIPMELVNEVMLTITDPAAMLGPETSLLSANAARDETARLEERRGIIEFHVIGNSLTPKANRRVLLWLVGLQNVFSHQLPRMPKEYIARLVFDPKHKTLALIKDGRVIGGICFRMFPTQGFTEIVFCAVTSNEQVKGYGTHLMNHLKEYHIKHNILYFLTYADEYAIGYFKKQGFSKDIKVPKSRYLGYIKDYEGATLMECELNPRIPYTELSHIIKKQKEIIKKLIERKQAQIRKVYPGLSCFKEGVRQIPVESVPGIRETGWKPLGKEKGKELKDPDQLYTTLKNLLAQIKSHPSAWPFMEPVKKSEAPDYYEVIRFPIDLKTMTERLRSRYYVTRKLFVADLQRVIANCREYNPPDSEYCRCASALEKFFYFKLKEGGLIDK
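qHTS, 1536-well. 20nM enzyme, pH 7.5 HEPES/EDTA/Tween-20 buffer; 15 min compound preinc., RT. Start: 75uM H3(1-25), 70uM AcCoA, 50uM ThioGlo1. Read Ex340/Em540 at t=0 (autofluorescence flag) and t=20 min.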
RECQ1 helicase: blocks DNA unwinding by human RECQ1; Potency, µM (highest dose often 57.3 µM), without a hit: at the highest dose activity, negative = inhibition, actives largely listed as inhibitors; AID 2549; RECQ1 DNA unwinding, red fluorescence kinetic read; P46063; actives 0.54% (n = 240,000);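 also: plate controls were vehicle for no effect and no enzyme for full effect; nearly all actives have a fitted effect of over 30% in size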
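RECQ1T1 50 nM; forked duplex (20 bp + 30-nt ss tails) 200 nM, ATP 2 mM final; pH 8.0, 2 mM MgCl2, 2.5 ug/ml poly(dI-dC); 15 min compound preincubation; discontinuous kinetic read over 2 h at RT.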
ERG Ets-DNA blk: ERG Ets/DNA interaction inhibition. P11308. fluorescence polarization, His-ERG Ets domain / labelled DNA. Potency, µM (highest dose often 76.9 µM), for inactives: top-dose FP activity, negative = inhibition, most hits filed as inhibitors. actives 0.028% (n = 370,000); active = well fitted inhibition curve with a large enough effect in the polarisation, with a control signal flat; inconclusive = small, poorly fitted or top-dose-only effect, or effect the other way, or a change in a side signal; inactive = no such curve, though single readings can be large or run the other way; the % refers to the polarisation;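 also: polarization taken with two DNA probes labelled with fluorescein and Texas red; % of control where 0% means no effect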
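His-tagged ERG Ets domain (1 uM in the protein solution; 300mM KCl, 50mM Tris-HCl, 1mM EDTA, 1mM DTT, pH 7.5) received compound, then a probe mix of 5 nM fluorescein-DNA and 100nM Texas-615-DNA. Fluorescence polarization was read for both dyes.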
WRN helicase inh-1: inhibitors of human WRN helicase; Q14191; WRN helicase unwinding, fluorescent forked duplex, kinetic; Potency, µM (top dose mostly 114 µM), for inactives: at the highest dose activity change, negative = inhibition, usual class: inhibitors; actives 0.46% (n = 360,000); also: % is scaled to controls: 0 for no effect and ±100 for the full control effect; nearly all actives have a fitted effect of over 55% in size
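WRN at 20 nM final preincubated with compound 15 min at room temperature; reaction started with 100 nM fluorophore/quencher forked duplex oligonucleotide and 2 mM ATP final. Unwinding followed kinetically by red fluorescence (ex 525, em 598 nm).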
BLM helicase inh-1: inhibitors of human Bloom syndrome helicase BLM | P54132 | recombinant BLM DNA unwinding, fluorescence dequenching | Potency, µM (titrated, usually from 56.1 µM), without a hit: top-dose activity change, negative = inhibition, actives largely listed as inhibitors | actives 0.2% (n = 350,000) | AID 2528;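 also: plate controls were vehicle for no effect and no enzyme for full effect; nearly all actives have a fitted effect of over 35% in size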
WRN helicase inh-2: WRN helicase inhibition, cherry-pick retest. shares compounds with WRN helicase inh-1. WRN helicase DNA unwinding, fluorescence kinetic. Potency, µM (titrated, usually from 57.1 µM), inactives show at the highest dose activity, negative = inhibition, hits mostly inhibitors. actives 63% (n = 610). AID 720497; also: nearly all actives have a fitted effect of over 65% in size
TO displacement: DNA binding via thiazole orange displacement; shares compounds with WRN helicase inh-1; thiazole orange DNA binding displacement, fluorescence; Potency, µM (highest dose often 57.1 µM), inactives show at the top dose activity change, negative = inhibition, most hits filed as inhibitors; actives 10% (n = 610); AID 720499;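 also: drop in dye fluorescence marks compound binding to DNA; % is scaled to controls: 0 for no effect and ±100 for the full control effect; nearly all actives have a fitted effect of over 60% in size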
BLM helicase inh-2: counter-screen for WRN helicase inhibitors: human BLM helicase inhibition | shares compounds with WRN helicase inh-1 | Recombinant BLM helicase DNA unwinding, red fluorescence | AID 720503 | actives 60% (n = 610) | Potency, µM (top dose mostly 57.1 µM), inactives show at the highest dose activity change, negative = inhibition, actives largely listed as inhibitors; also: nearly all actives have a fitted effect of over 60% in size
An asterisk follows results filed as active; i = inactive; ? = inconclusive; · = no result given; [ ] = remark or other dose. This is a sample that favours compounds with a hit; in the whole collection about 0.88% have one here. Unless noted, calls follow the shape of the dose curve; as a rule, active = well fitted curve in the direction sought with a large enough effect; inconclusive = small, poorly fitted or top-dose-only effect, or another doubt; inactive = no such curve, though single readings can be large; an effect the other way counts as inactive or inconclusive. Potency is read from the fitted curve at half-maximal effect.

SMILES | APEX1 inh | GCN5L2 inh | RECQ1 helicase | ERG Ets-DNA blk | WRN helicase inh-1 | BLM helicase inh-1 | WRN helicase inh-2 | TO displacement | BLM helicase inh-2
N#Cc1c(-n2ncnc2-c2cccc(Cl)c2)sc2c1CCCCC2 | · | 4% | · | -1% | · | -3% | · | · | ·
Cc1noc(C)c1-c1ccc2ncnc(NCc3cccc(-c4ccccc4)c3)c2c1 | ? | -5% | -4% | · | · | -5% | · | · | ·
CCC[n+]1c2ccccc2cc2ccccc21 | 38% | ? | · | -11% | ? | -7% | 3µM* | 1.7µM* | 7.6µM*
COc1ccc(C(=O)CCc2ccccc2)c(O)c1 | · | · | · | -9% | -2% | · | · | · | ·
COc1cc(/C=C2\C(=O)ON=C2c2ccccc2)cc(Br)c1O | 1% | 4% | · | 54% | ? | -4% | · | · | ·
CCOC(=O)c1ccc(NC(=S)N2CCSC2c2ccc(OC)cc2)cc1 (centres undefined) | 5% | 0% | -16% | ? | 4% | -4% | · | · | ·
O=C1NN(c2ccc(Cl)c(Cl)c2)C(=O)/C1=C/c1ccc(-c2ccccc2C(=O)O)o1 | -23% | ? | · | 6% | 32µM* | -2% | 19µM* | -17% | -23%
COc1ccc(-c2nc3c(c(SCc4ccc(Br)cc4)n2)Cc2c(CO)cnc(C)c2O3)cc1 | · | -1% | · | 2% | · | -1% | · | · | ·
CCn1nc(C)c2c(-c3ccccc3)cc(=O)n(C(C)C(=O)NCc3ccccc3OC)c21 (centres undefined) | · | 3% | · | -12% | · | -6% | · | · | ·
Cc1cc(NC(=O)CSc2cn(CCNC(=O)c3ccccc3)c3ccccc23)no1 | -4% | -1% | -6% | -12% | 32µM* | -3% | 12µM* | -14% | 3.4µM*
O=Cc1ccc(-c2cccs2)s1 | · | · | · | 10% | -8% | · | · | · | ·
Cc1ccc(C(=O)c2nocc2C(=O)c2cccs2)cc1 | -3% | -18% | 2% | -9% | -8% | 2% | · | · | ·
COC(=O)c1ccc(CCc2cc(O)c(Br)cc2O)cc1 | · | · | · | · | 25µM* | · | -27% | -11% | ?
Oc1ccc(/C=N/Nc2ncnc3c2ncn3Cc2ccccc2)cc1O | ? | -23% | -19% | 9% | ? | -18% | 7.6µM* | 19µM* | 2.4µM*
O=c1c(C(c2ccc(O)cc2)c2c(O)nc3n(c2=O)CCCS3)c(O)nc2n1CCCS2 | ? | -10% | ? | -7% | ? | -9% | ? | -3% | 19µM*
CN(C)CCNc1ccc(CO)c2sc3ccc(O)cc3c(=O)c12 | · | · | · | 5% | ? | · | 24µM* | 22µM* | ?
O=C(CSc1nc2ccccc2o1)N/N=C/c1ccc(O)c(O)c1 | ? | -14% | -12% | -10% | 8.9µM* | -21% | 2.7µM* | ? | 1.9µM*
CC(C)(C)c1ccc(Cn2cnc3c(cnn3C(C)(C)C)c2=O)cc1 | -7% | · | · | · | · | · | · | · | ·
CCc1ccc2c(c1)C(NC(C)=O)C(=O)N2CCN1CCOCC1 (centres undefined) | -28% | 1% | · | -19% | 45µM* | -12% | ? | -5% | 19µM*
O=C(CSc1nc(-c2ccccc2)nc2ccc(F)cc12)Nc1ccc(C(=O)O)cc1 | -9% | -26% | -2% | 5% | -21%[57.1 µM] | -18% | · | · | ·
COc1ccc(-c2nn(C)c3sc(C(=O)Nc4cc(OC)c(OC)c(OC)c4)cc23)cc1OC | · | ? | · | ? | · | 20µM* | 9.6µM* | ? | 11µM*
C#CCOc1ccc(Cl)cc1/C=C1/C(=O)ON=C1C | 4% | 2% | · | 6% | -3% | -2% | · | · | ·
Cc1cc(C)n2cnnc2n1 | ? | 1% | 5% | 11% | 1% | 1% | · | · | ·
Cc1cc(C)n(Cc2ccc(C(=O)O)cc2)n1 | 2% | 0% | -7% | · | -8% | -2% | · | · | ·
CCOc1cc(/C=C2/SC(=S)N(CC3CCCO3)C2=O)ccc1O (centres undefined) | -10% | 0% | 14µM* | 153% | 35µM* | -13% | ? | 18% | 22µM*
SMILES | APEX1 inh | GCN5L2 inh | RECQ1 helicase | ERG Ets-DNA blk | WRN helicase inh-1 | BLM helicase inh-1 | WRN helicase inh-2 | TO displacement | BLM helicase inh-2
CNc1ccccc1C(C)(C)c1cc(-c2cccc(Br)c2)no1 | 56% | -6% | -14% | 87% | 79µM* | -8% | ? | -7% | ?
COc1ccccc1NC(=O)CCNS(=O)(=O)c1ccc2c(c1)CCCC(=O)N2 | · | 16% | · | 4% | · | 3% | · | · | ·
CCOC(=O)C1=C(C)N=c2s/c(=C/c3ccc(OCC(=O)O)c(OC)c3)c(=O)n2C1c1ccc(Cl)cc1 (centres undefined) | · | · | · | 32% | 28µM* | · | 12µM* | 465% | 7.6µM*
COCCN1C=C(C(=O)OC)C(c2ccc3c(c2)OCO3)C(C(=O)OC)=C1 | 3% | -1% | i | · | 0% | -7% | · | · | ·
CN[C@@H]1[C@@H](O[C@H]2O[C@H](CO)[C@@H](N)[C@H](O)[C@H]2O)O[C@H]2C[C@@H](N)[C@@H](O[C@H]3[C@H](O)[C@@H](O)[C@H](N)C[C@@H]3N)O[C@@H]2[C@@H]1O | 2%[21 µM] | · | · | · | · | · | · | · | ·
COc1cc(/C=C2\SC(=S)N(NC(=O)c3cccc(O)c3)C2=O)ccc1O | 17% | -15% | · | 186% | 32µM* | -17% | 22µM* | 3.8µM* | 22µM*
COc1cccc(NC(=O)CN2C=NS(=O)(=O)c3ccccc32)c1 | · | -4% | · | 0% | · | 1% | · | · | ·
CCN1CCN(Cc2c(O)ccc3c2O/C(=C\c2ccccc2)C3=O)CC1 | -7% | -17% | -4% | 3% | -11% | -5% | · | · | ·
Cc1ccc(NC2c3ncccc3C(=O)N2c2ccccc2C)cc1C (centres undefined) | -3% | -1% | 1% | 2% | 45µM* | -11% | 2% | -3% | -16%
N#C/C(=C\c1ccc(-c2ccc(Cl)c(C(=O)O)c2)o1)c1nc2ccccc2[nH]1 | 27µM* | -24% | · | 3% | · | ? | 19µM* | ? | 14µM*
Nc1nc(-c2ccccc2)ns1 | · | · | · | -5% | -1% | · | · | · | ·

Screening results (PubChem BioAssay)
